# Source: PubChem BioAssay (NCATS)
# Values joined by “and” are separate entries in the source; they are usually repeats but may differ in a detail not shown here. Equal entries are not always repeated. Values without a mark were called inactive. Inconclusive results are not listed. Active and inactive are the calls of the source. Unless noted, calls come from the whole dose curve; as a rule, active = well fitted curve in the direction sought with a large enough effect; inconclusive = small, poorly fitted or top-dose-only effect, or another doubt; inactive = no such curve, though single readings can be large; an effect the other way counts as inactive or inconclusive.
# Tests used:
# [1] = qHTS assay for small molecule disruptors of the mitochondrial membrane potential - 1 hr assay (AID 651754; calls by dose curve; note: potency is the fitted concentration of half-maximal effect; nearly all actives have a fitted effect of over 35% in size)
# Outline: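 Read-out: dye fluorescence at 490 nm ex/535 nm em (monomers) and 540 nm ex/590 nm em (aggregates) in HepG2 cells. Compound exposure 1 hr at 37C, followed by 30 min dye loading.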
# [2] = qHTS assay for small molecule disruptors of the mitochondrial membrane potential - 5 hr assay (AID 651755; calls by dose curve; note: potency is the fitted concentration of half-maximal effect; nearly all actives have a fitted effect of over 40% in size)
# Outline: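 Membrane-potential dye readout: red aggregate (540 ex/590 em) versus green monomer (490 ex/535 em) fluorescence after 30 min dye loading, following 5 hr compound exposure at 37C of overnight-plated HepG2 cells.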
# [3] = biological target: Peroxisome proliferator-activated receptor alpha (Homo sapiens) (UniProt Q07869); assay: qHTS assay for small molecule agonists of the peroxisome proliferator-activated receptor alpha (PPARalpha) signaling pathway (AID 651778); details: PathHunter PPARalpha complementation, chemiluminescence, 6 h; max response: active compounds read high; note: potency is the fitted concentration of half-maximal effect; for max response: % of control where 0% means no effect
# Outline: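 Chemiluminescence from complemented enzyme reported PPARalpha activation in cells after 6 hr of compound treatment at 37 C. The detection reagent was incubated for 60 min at room temperature, and compounds were scored as agonists.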
# [4] = qHTS assay for small molecule activators of the p53 signaling pathway (AID 651743; active = well fitted activation curve with a large enough effect in the signal ratio, not every such curve was filed as active; the % refers to the signal ratio; note: series mostly up to about 92 µM; % of control where 0% means no effect); details: HCT-116 p53RE-bla, beta-lactamase FRET ratio, 16 h; activation: active compounds read high
# Outline: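 A beta-lactamase reporter under p53 response element control, stably carried by HCT-116 cells, reported pathway activation. Test compounds were applied for 16 hours at 37 C, and fluorescence was measured 2 hours after adding the B/G FRET substrate.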
# [5] = biological target: Tumor necrosis factor (Homo sapiens) (UniProt P01375); assay: qHTS assay to identify small molecules that stimulate Tumor Necrosis Factor-alpha (TNF-alpha) secretion (AID 651757; active = well fitted curve in the direction sought with a large enough effect in the signal ratio; the % refers to the signal ratio; note: 0% is about no effect)
# Outline: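 THP-1 cells, 3000/well; compound 17 hrs, 37 C; add cryptate/XL665 anti-TNF-alpha antibody pair; 3 hr RT; TR-FRET (HTRF) read of secreted TNF-alpha. Quantitative HTS format.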
# [6] = qHTS assay for environmental chemicals that activate the Aryl hydrocarbon Receptor (AhR) signaling pathway (AID 651777); details: 1A2-DRE human hepatoma cells, luciferase, 24 h; activation: active compounds read high; note: nearly all actives have a fitted effect of over 15% in size; note: potency is the fitted concentration of half-maximal effect; for activation: % of control where 0% means no effect
# Outline: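 Following a 24 hr incubation with test chemicals at 37 C and 5% CO2, 1A2-DRE human hepatoma cells received One-Glo reagent; after 30 min at room temperature, luciferase output reflected CYP1A2 induction via AhR.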
# [7] = biological target: Nuclear receptor ROR-gamma (Homo sapiens) (UniProt P51449); assay: qHTS assay for small molecule antagonists of the retinoid-related orphan receptor gamma (ROR-gamma) signaling pathway (AID 651802);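 note: CHO cells with doxycycline-induced ROR-gamma expression; luciferase reporter luminescence driven by ROR response element; series mostly up to about 92 µM; % is set by controls: 0 for no effect and ±100 for the full control effect; nearly all actives have a fitted effect of over 60% in size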
# Outline: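 Luciferase read-out: ONE-Glo luminescence after 30 min at room temperature, following 16hr doxycycline induction at 37C, 5% CO2 of CHO cells with TET-inducible ROR and RORE-LUC reporter; decreased luminescence = reduced reporter activity.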
# [8] = qHTS assay for small molecule activators of the nuclear factor-kappa B (NF-kB) signaling pathway (AID 651749; active = well fitted activation curve with a large enough effect in the signal ratio; the % refers to the signal ratio; note: series mostly up to about 77 µM; % of control where 0% means no effect); details: NF-kB-bla ME-180 cells, beta-lactamase FRET ratio, 16 h; active compounds read high
# Outline: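 FRET-based beta-lactamase detection in ME-180 cells reports NF-kB response-element-driven transcription following overnight (16 hr) compound treatment.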
# [9] = biological target: Tyrosine-protein kinase Yes (Homo sapiens) (UniProt P07947); assay: qHTS for small molecule inhibitors of Yes1 kinase: Primary Screen (AID 686947); note: nearly all actives have a fitted effect of over 60% in size; note: potency is the fitted concentration of half-maximal effect
# Outline: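 In this qHTS format, inhibition is expressed relative to DMSO controls with enzyme (maximum) and without enzyme (minimum). The 60 min room-temperature reaction uses 0.1 mM ATP, with ADP detected by luminescence.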
# Peroxisome proliferator-activated receptor alpha (Homo sapiens), sequence (Q07869 whole entry, looked up): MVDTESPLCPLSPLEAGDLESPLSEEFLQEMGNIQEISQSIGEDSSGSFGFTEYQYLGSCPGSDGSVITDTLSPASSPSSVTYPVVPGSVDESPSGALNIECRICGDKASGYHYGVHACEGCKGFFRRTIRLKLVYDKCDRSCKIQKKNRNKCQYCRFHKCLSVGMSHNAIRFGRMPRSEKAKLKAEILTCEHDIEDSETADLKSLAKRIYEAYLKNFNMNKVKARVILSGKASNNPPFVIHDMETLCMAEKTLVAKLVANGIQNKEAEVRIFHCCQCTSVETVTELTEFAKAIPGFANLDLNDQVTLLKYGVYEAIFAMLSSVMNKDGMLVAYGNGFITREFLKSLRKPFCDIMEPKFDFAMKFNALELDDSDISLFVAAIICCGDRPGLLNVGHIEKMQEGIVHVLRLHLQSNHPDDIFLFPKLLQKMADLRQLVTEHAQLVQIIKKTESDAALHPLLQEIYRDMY
# Tyrosine-protein kinase Yes (Homo sapiens), sequence (P07947 whole entry, looked up): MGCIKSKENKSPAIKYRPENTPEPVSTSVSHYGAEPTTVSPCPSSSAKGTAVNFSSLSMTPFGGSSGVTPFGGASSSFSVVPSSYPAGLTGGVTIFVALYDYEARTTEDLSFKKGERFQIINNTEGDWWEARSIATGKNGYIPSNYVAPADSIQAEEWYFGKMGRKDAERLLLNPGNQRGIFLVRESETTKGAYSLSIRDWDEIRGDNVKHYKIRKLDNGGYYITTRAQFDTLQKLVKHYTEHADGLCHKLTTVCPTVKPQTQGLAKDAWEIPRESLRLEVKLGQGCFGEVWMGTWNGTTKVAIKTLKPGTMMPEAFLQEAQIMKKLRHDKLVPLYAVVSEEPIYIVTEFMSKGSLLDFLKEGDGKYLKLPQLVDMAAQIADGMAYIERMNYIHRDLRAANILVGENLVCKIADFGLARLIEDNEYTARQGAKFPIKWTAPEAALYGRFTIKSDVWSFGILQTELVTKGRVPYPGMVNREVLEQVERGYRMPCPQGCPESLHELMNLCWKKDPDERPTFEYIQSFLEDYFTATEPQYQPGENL
# Nuclear receptor ROR-gamma (Homo sapiens), sequence (P51449 whole entry, looked up): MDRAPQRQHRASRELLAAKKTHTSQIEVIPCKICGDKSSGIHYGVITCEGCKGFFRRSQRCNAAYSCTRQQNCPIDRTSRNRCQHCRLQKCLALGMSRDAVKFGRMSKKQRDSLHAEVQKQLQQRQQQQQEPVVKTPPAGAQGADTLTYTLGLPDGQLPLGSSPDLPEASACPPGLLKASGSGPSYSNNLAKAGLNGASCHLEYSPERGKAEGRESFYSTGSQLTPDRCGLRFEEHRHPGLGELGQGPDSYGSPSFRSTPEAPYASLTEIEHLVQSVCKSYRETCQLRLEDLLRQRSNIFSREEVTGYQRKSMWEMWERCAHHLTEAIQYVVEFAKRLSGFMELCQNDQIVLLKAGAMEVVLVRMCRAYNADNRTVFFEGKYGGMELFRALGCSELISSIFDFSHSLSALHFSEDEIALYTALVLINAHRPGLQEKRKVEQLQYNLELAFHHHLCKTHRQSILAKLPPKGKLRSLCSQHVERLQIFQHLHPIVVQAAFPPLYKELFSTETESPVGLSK
# Tumor necrosis factor (Homo sapiens), sequence (P01375 whole entry, looked up): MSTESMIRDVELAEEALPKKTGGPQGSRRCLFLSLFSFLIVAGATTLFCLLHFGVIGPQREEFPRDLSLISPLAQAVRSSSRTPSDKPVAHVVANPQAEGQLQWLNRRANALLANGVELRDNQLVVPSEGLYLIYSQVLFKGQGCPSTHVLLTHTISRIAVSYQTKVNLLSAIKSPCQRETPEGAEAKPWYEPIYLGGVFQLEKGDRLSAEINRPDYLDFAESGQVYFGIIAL
structure (smiles),measurement,setting,value
CC(C)(c1ccc(O)cc1)c1ccc(O)cc1,Potency,[1],26.6 µM (active) and 13.3 µM (active)
same,Potency,[2],33.5 µM (active)
CCCCC(CC)COC(=O)c1ccccc1C(=O)O (stereo not given),Potency,[3],28.2 µM (active)
CCOCCOC(C)=O,activation,[4],-0.566%
same,outcome,[5],inactive
same,activation,[6],-0.221%
same,max response,[3],0.307%
same,Potency,[7],inactive
O=S(=O)(O)C(F)(F)C(F)(F)C(F)(F)C(F)(F)C(F)(F)C(F)(F)C(F)(F)C(F)(F)F,activation,[4],-2.58% and 0.715%
same,activation,[6],1.49% and 0.543%
same,max response,[3],-0.394% and 4.02%
CCCN(CCC)c1c([N+](=O)[O-])cc(S(N)(=O)=O)cc1[N+](=O)[O-],activation,[8],-2.96%
same,activation,[6],-1.72%
same,max response,[3],9.4%
C=CCON=C(C[C@H]1O[C@@H]2O[C@]3(C)CC[C@@H]4[C@H](C)CC[C@@H]([C@H]1C)[C@@]24OO3)[C@H]1O[C@@H]2O[C@]3(C)CC[C@H]4[C@H](C)CC[C@@H]([C@@H]1C)[C@@]24OO3,Potency,[9],6.88 µM (active)
Nc1ccccc1N,Potency,[6],39.8 µM (active)
CC(C)[C@]12O[C@H]1[C@@H]1O[C@]13[C@]1(O[C@H]1C[C@H]1C4=C(CC[C@@]13C)C(=O)OC4)[C@@H]2O,Potency,[9],inactive
COCCOCCO,activation,[8],-0.521% and -1.09%
same,activation,[6],-0.559% and 0.0587%
same,max response,[3],-0.0911% and 0.363%
